# Results reported in paper PMC4336329 (PLoS ONE, 2015).
# Hit rate of the full screen: of about 310,000 compounds, about 14,000 (4.5%) showed an effect of 50% or more. The effect is printed as a negative number. What follows is part of a selection rich in strong results, with near analogues and random picks from the rest.
# Biological target: human ether-à-go-go-related gene (hERG) potassium channel (human, UniProt Q12809)
# Test: primary screen, population patch clamp on CHO cells stably expressing hERG; higher = less effect of the substance
# 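Note: peak tail current of the secondary pulse compared with the same well before compound.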
# human ether-à-go-go-related gene (hERG) potassium channel, sequence (Q12809 whole entry, looked up): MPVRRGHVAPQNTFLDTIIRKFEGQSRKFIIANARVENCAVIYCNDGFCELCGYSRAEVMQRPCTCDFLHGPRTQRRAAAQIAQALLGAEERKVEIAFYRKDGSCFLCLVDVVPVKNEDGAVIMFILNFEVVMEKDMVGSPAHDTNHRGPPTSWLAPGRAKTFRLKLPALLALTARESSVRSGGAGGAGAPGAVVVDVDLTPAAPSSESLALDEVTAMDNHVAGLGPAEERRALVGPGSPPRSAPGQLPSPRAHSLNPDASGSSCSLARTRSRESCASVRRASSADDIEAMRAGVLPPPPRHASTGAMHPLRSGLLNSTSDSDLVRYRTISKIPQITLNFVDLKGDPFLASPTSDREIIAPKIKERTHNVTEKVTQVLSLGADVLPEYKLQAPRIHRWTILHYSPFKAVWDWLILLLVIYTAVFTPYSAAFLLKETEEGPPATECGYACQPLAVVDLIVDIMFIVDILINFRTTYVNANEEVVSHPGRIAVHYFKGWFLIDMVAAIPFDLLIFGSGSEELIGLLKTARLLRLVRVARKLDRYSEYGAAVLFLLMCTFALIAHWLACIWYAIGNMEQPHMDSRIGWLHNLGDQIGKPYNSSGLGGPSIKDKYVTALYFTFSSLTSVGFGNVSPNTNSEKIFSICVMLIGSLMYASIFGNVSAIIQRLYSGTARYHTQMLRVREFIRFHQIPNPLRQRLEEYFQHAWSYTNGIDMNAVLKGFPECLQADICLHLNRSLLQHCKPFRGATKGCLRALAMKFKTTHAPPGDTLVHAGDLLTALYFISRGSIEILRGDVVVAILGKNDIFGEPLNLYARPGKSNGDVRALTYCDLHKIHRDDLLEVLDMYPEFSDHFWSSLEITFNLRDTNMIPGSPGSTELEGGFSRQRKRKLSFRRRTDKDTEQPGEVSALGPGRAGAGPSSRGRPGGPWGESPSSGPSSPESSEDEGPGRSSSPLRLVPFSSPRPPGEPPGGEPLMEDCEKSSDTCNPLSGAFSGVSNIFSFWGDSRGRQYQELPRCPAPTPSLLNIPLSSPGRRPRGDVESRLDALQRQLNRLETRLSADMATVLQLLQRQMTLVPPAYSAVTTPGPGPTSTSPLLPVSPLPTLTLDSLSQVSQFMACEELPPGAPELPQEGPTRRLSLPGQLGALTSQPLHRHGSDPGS
row,Compound,"hERG current change (%, negative = inhibition) at 10uM"
1,O=C(CCC(=O)c1ccc(F)cc1)NC1CCCN(Cc2ccccc2F)C1 (centres unmarked),-19.4%
2,CCOc1ccc(CCNC(=O)CCC(=O)N2CCOc3ccccc32)cc1OCC,-7.82%
3,COc1ccc(S(=O)(=O)Cc2ccc(C(=O)N3CCN(c4ccc(Cl)cc4)CC3)o2)cc1,-55.5%
4,COc1ccc(CN2CCCCC2c2cccnc2)cc1C (centres unmarked),0.438%
5,CC(C)C(=O)Nc1ccc2c(c1)nc(CCN1CCN(c3ccccc3)CC1)n2C,-40.4%
6,Cc1ccc(OCc2nnc(SCC(=O)Nc3ccc4c(c3)OCCO4)n2Cc2ccco2)cc1,6.31%
7,O=C(OCC(=O)N1CCCC1=O)C1CCN(S(=O)(=O)c2ccc(Cl)c(C(F)(F)F)c2)CC1,5.31%
8,CC(/C=N\NC(=O)CN1CCN(S(=O)(=O)c2ccc(C)cc2)CC1)=C\c1ccccc1,-68.1%
9,Cc1cccnc1NC(=O)CNC(=O)C12CC3CC(CC(Cl)(C3)C1)C2,13%
10,Cc1csc(NC(=O)CSc2nnc(C)n2Cc2ccco2)n1,-1.85%
11,COc1cccc(N2CCN(S(=O)(=O)c3ccc(-n4cnnn4)cc3)CC2)c1,16.6%
12,O=C(COC(=O)c1cccc(C(=O)OCC(=O)NCc2ccc(F)cc2)n1)NCc1ccc(F)cc1,-15.5%
13,COC(=O)c1ccccc1C(=O)N(Cc1cccnc1)CC1CCCN(C2CCCCC2)C1 (centres unmarked),-40%
14,O=C(Nc1c2c(nn1-c1ccc(F)cc1)CS(=O)C2)c1ccco1 (centres unmarked),-21.4%
15,Cc1cccc(NC(=O)CSCC(=O)Nc2ccc(S(=O)(=O)N3CCOCC3)cc2)c1,-5.21%
16,O=C(C1CCCN1S(=O)(=O)c1cccc2cccnc12)N1CCN(c2ccccc2)CC1 (centres unmarked),-45%
17,Cc1cccc(C)c1OC1(c2ccccc2)OC(=O)c2ccccc21 (centres unmarked),10.9%
18,CC(=O)Nc1cc(C(=O)O)ccc1S(=O)(=O)c1ccc(C)cc1,6.18%
19,COc1ccc(OC)c(NC(=O)C2C(C(=O)O)C3(Cl)C(Cl)=C(Cl)C2(Cl)C3(Cl)Cl)c1 (centres unmarked),7.73%
20,Cc1cc(C(C)(C)C)oc1C(=O)O,27.6%
21,O=C(NC1CCCN(c2ccc(C(F)(F)F)cn2)C1)c1cc(Cl)ccc1F (centres unmarked),5.34%
22,Cc1ccc(C2(O)CN(c3ccccc3)C3=[N+]2CCS3)cc1.[Br-] (centres unmarked),-32.6%

row,Compound,"hERG current change (%, negative = inhibition) at 10uM"
1,Cc1ccn2c(=O)nc(SCc3cccc(C(F)(F)F)c3)nc2c1,-51.5%
2,CCCC(c1nnnn1Cc1cccs1)N1CCN(c2nc3ccccc3s2)CC1 (centres unmarked),-22.4%
3,COC(=O)c1ccc(CNC(=O)C2CCC(=O)N(Cc3cccc(F)c3)C2)cc1 (centres unmarked),-12.7%
4,O=C(OCn1ncc(Br)c(Br)c1=O)c1ccc(F)cc1,-51.4%
5,O=C(CNS(=O)(=O)c1ccc(Cl)cc1)NNC(=O)c1cccnc1,20.7%
6,O=C(Nc1ccc(NC(=O)c2ccc3c(c2)OCO3)cc1)c1cccc(Cl)c1,24.9%
7,O=[N+]([O-])c1cccc(-c2nnn(C34CC5CC(CC(C5)C3)C4)n2)c1,5.85%
8,CC1=C(C(=O)OCC(C)C)C2(O)C(=O)c3ccccc3C2(O)N1 (centres unmarked),3.4%
9,O=C1c2cccc(Cl)c2C(=O)c2c1cccc2N1CCCC1,-9.16%
10,Cl.O=C(c1cc2c(s1)CCCC2)N1CCN(Cc2ccc3c(c2)OCO3)CC1,-54.2%
11,Cc1ccc2c(c1)cc(CN(CCc1ccccc1)C(=O)N1CCOCC1)c1nnnn12,-61.3%
12,O=C(NCc1ccc(-c2nc3ccccc3s2)cc1)c1cc2ccccc2o1,-1.71%
13,COc1ccc(-n2ncc(C(=O)N3CCN(c4ccc(F)cc4)CC3)c2C)cc1,-22.6%
14,CCOC(=O)N1CCN(C(=O)c2cn(CC)c3ccc(S(=O)(=O)N(C)C4CCCCC4)cc3c2=O)CC1,-17.3%
15,Cc1ccccc1NCc1ccccc1O.Cl,-0.966%
16,COc1ccc(S(=O)(=O)NC2CC(C)(C)NC(C)(C)C2)c2ccccc12,6.47%
17,O=C(C1CCCN(S(=O)(=O)c2ccc(Cl)cc2)C1)N1CCCC1 (centres unmarked),-19%
18,Cc1c(Cl)cccc1NC(=S)NC1CCCC1,-5.1%
19,Cl.NS(=O)(=O)c1ccc(CCNCc2ccccc2OCc2ccc(F)cc2)cc1,-74.5%
20,Cc1cc(NC(=O)C2CCCN(S(=O)(=O)c3c(C)noc3C)C2)n[nH]1 (centres unmarked),-16.1%
21,CN(C)S(=O)(=O)c1ccc(Cl)c(NC(=O)CN2C(=O)NC3(CCc4ccccc43)C2=O)c1 (centres unmarked),-18%
22,O=S(=O)(Cc1cc(-c2ccccc2Cl)no1)c1ccccc1,-51%
